Here are results for 15 compounds from PubChem BioAssay (NCATS).

Structures are written as SMILES. Inconclusive results are not listed. A call without a number means that no potency is given here. The source made the active and inactive calls. Unless noted, calls follow the shape of the dose curve; as a rule, active = well fitted inhibition curve with a large enough effect; inconclusive = small, poorly fitted or top-dose-only effect; inactive = no such curve, though single readings can be large or run the other way.

Assay [1] can be described thus: qHTS for Inhibitors of the Functional Ribonucleoprotein Complex (vRNP) of Lassa (LASV) Arenavirus: LASV Primary Screen - GLuc reporter signal (AID 1347082; calls by dose curve; tested in HEK293 reporter line; also: series mostly up to about 57 µM; nearly all actives have a fitted effect of over 60% in size). (In qHTS, concentration-response curves come from the screen itself.)
A short description of assay [2]: qHTS for Inhibitors of the Functional Ribonucleoprotein Complex (vRNP) of Lassa (LASV) Arenavirus: Viability assay - alamar blue signal for LASV Primary Screen (AID 1347083; calls by dose curve; tested in HEK293 reporter line; also: nearly all actives have a fitted effect of over 80% in size; also: potency is read from the fitted curve at half-maximal effect).
A short description of assay [3]: NS1 protein of Zika virus - qHTS assay to identify small molecule inhibitors in human HEK 293 cells (AID 1347053). Also: series mostly up to about 46 µM; nearly all actives have a fitted effect of over 55% in size. An outline of the steps:
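In this cell-based screen, HEK 293 cultures received compound for one hour before Zika MR766 at MOI = 0.5. NS1 was quantified 24 hours later by TR-FRET, normalized to virus-free wells and infected wells.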

Assay [4] in a line: qHTS for Inhibitors of the Functional Ribonucleoprotein Complex (vRNP) of Lymphocytic Choriomeningitis Arenaviruses (LCMV): Viability assay - alamar blue signal for LCMV Primary Screen (AID 1347085; calls by dose curve; tested in HEK293 reporter line; also: series mostly up to about 57 µM; nearly all actives have a fitted effect of over 80% in size).

For the compound `O=C(O)c1ccccc1-c1ccc(C(F)(F)F)cc1`, the Potency entry in assay [1] and in assay [2] was “inactive” each time.
For `CCCCCCNC(=O)n1cc(F)c(=O)[nH]c1=O`, in assay [1], the Potency result is “inactive”. The Potency in assay [2] is 43.2 µM (active).
The like results for `Nc1nc2[nH]cc(CCc3ccc(C(=O)N[C@@H](CCC(=O)O)C(=O)O)cc3)c2c(=O)[nH]1` were, in that order, “inactive” and “inactive”.
Take `Nc1nc(Cl)nc2c1ncn2[C@@H]1O[C@H](CO)[C@@H](O)[C@@H]1F`: in assay [1], the Potency result is “inactive”.
For `Nc1cc(C(Cl)=C(Cl)Cl)c(S(N)(=O)=O)cc1S(N)(=O)=O`, the Potency entry in assay [1] and in assay [2] was “inactive” each time.
Consider `Nc1ncn([C@H]2C[C@H](O)[C@@H](CO)O2)c(=O)n1`, for which the Potency entry in assay [1] is “inactive”.
Regarding `Cc1onc(-c2ccccc2)c1C(=O)N[C@@H]1C(=O)N2[C@@H](C(=O)O)C(C)(C)S[C@@H]12`, the Potency entry in assay [1] and in assay [2] was “inactive” in each case.
Regarding `CCCC(=O)O[C@]1(C(=O)CO)CC[C@H]2[C@@H]3CCC4=CC(=O)CC[C@]4(C)[C@H]3[C@@H](O)C[C@@]21C`, the Potency entry in assay [1] and in assay [2] was “inactive” each time.
On to `Cc1ccccc1C(=O)Nc1ccc(C(=O)N2CCCC(N(C)C)c3ccccc32)cc1` (stereo not given), for which the Potency entry in assay [1] is “inactive”.
With `c1ccc(N2CCNCC2)cc1`, in assay [3], the result was inactive. Also, the Potency entry in assay [1], in assay [2] and in assay [4] was “inactive” each time.
As to `COCCCOc1ccnc(CS(=O)c2nc3ccccc3[nH]2)c1C` (stereo not given), the Potency entry in assay [1] and in assay [2] was “inactive” in each case.
`COc1cc(C)nc(-n2nc(C)cc2OC)n1`: the Potency entry in assay [1] and in assay [2] was “inactive” in each case.
As to `CC[N+]1(CC)CCC(OC(=O)C(O)(c2ccccc2)c2ccccc2)C1` (stereo not given), the compound was classed as inactive in assay [3]. For the same compound, the Potency entry in assay [1], in assay [2] and in assay [4] was “inactive” in each case.
Turning to `Nc1ccc(C(=O)Nc2ccccc2N)cc1`, in assay [1], the Potency result is “inactive”.
`CC(C)Cc1ccc(C(C)C(=O)O)cc1` (stereo not given): the Potency result in assay [1] and in assay [2] was “inactive” each time.
